Data published in PubChem BioAssay (NCI).
Compounds without any hit were thinned out: in the full panel of roughly 79,000, 15% have a hit. Values without a mark were called inactive. Activity calls are given as the source filed them. Rule as the data show it: active = growth inhibition above about 70%; inactive = the rest.

How the values were obtained:
[1] = NCI Yeast Anticancer Drug Screen. Data for the rad50 strain (AID 155);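 also: 0% = growth of vehicle-only cultures of the same strain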; conditions: S. cerevisiae rad50 strain growth inhibition; at 50.0 µM; active compounds read high
Summary of the method: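 Relative growth inhibition (compound vs vehicle) was measured in yeast with a defined repair-gene alteration.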

[2] = NCI Yeast Anticancer Drug Screen. Data for the mec2-1 strain (AID 157); conditions: S. cerevisiae mec2-1 strain, at 50.0 µM, active compounds read high
Summary of the method: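 Yeast mec2-1 mutant treated with compound. Readout: growth inhibition vs vehicle controls.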

[3] = NCI Yeast Anticancer Drug Screen. Data for the sgs1 mgt1 strain (AID 161);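 also: 0% = growth of cultures given vehicle only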; conditions: S. cerevisiae sgs1 mgt1 strain, at 50.0 µM, active compounds read high
Summary of the method: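 Read-out: growth inhibition vs vehicle controls. Cells: mutant yeast strain deficient in DNA damage repair.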

[4] = NCI Yeast Anticancer Drug Screen. Data for the cln2 rad14 strain (AID 165);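 also: 0% = growth equal to vehicle treated cultures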; conditions: S. cerevisiae cln2 rad14 strain, at 50.0 µM, active compounds read high
Summary of the method: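 cln2 rad14 yeast strain; compound exposure; growth inhibition read vs vehicle controls.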

[5] = NCI Yeast Anticancer Drug Screen. Data for the bub3 strain (AID 167); conditions: S. cerevisiae bub3 mutant strain, at 50.0 µM, active compounds read high
Summary of the method: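 Screening used yeast with an engineered genetic alteration affecting cell cycle control. Compound-exposed cultures were compared with vehicle cultures, and reduced growth was taken as inhibition.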

[6] = NCI Yeast Anticancer Drug Screen. Data for the mlh1 rad18 strain (AID 175); conditions: S. cerevisiae mlh1 rad18 strain growth inhibition; at 50.0 µM; active compounds read high
Summary of the method: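 Yeast w/ defined DNA-repair lesions; compound exposure; growth vs vehicle controls → % inhibition.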

| Compound | growth inhibition [1] | growth inhibition [2] | growth inhibition [3] | growth inhibition [4] | growth inhibition [5] | growth inhibition [6] |
| --- | --- | --- | --- | --- | --- | --- |
| c1ccc2c(c1)CNNC2 | 11.3% | -4.4% | -5.55% | 11.3% | 15.8% | -8.1% |
| CC1(C)OC(=O)N=C1c1cccc(Cl)c1 | -12.3% | -17.8% | -15.9% | -5.9% | 4.25% | -3.7% |
| COc1ccccc1NC(C)=O | 8.15% | 5.8% | 0.15% | 6% | 11.4% | -30.4% |
| CCOC1(OCC)CS(=O)(=O)C1c1ccccc1 (stereo unspecified) | -1.2% | -10.2% | 1.95% | -26.2% | 12.6% | -18.6% |
| COc1ccc(-c2cn3c(nc4ccccc43)c(C)n2)cc1 | -4.8% | -3.15% | 16.6% | -17.9% | 21% | -11.3% |
| O=C(CC/C(CC(=O)c1ccc(Cl)cc1)=N\O)Nc1cccc(Cl)c1 | -31.9% | -2.4% | -6.45% | -3.85% | 0.7% | -11.6% |
| Cc1nnc2c3[nH]c4ccccc4c3c(Cl)nn12 | -3.3% | -7.25% | 3.55% | -52.2% | -10.8% | -11.1% |
| O=NN(CCCl)C(=O)NC1CCC(C(=O)O)CC1 (stereo unspecified) | 29.6% | -2.05% | -6.65% | -7.8% | -0.75% | 2.4% |
| CCOc1ccc(C=O)cc1OCC | 0.15% | -25.4% | -9.3% | -15.8% | -2.7% | -10.3% |
| COc1ccc(OC)c(NC(=O)OCc2ccc3c(c2)OCO3)c1 | 1.25% | -14% | 5.45% | 10.2% | 26.9% | -4.7% |
| Nc1cccc(/C=C(/C(=O)O)c2ccc(Cl)cc2)c1 | 3.4% | -4.45% | -7.3% | -38.9% | -15.6% | 0.15% |
| O=C(CCn1[nH]c(=O)c(Cl)c(Cl)c1=O)NO | -21.3% | -14.1% | -9.75% | 3.35% | -19.1% | -13.9% |
| CC1(c2ccc(-c3ccccc3)cc2)NC(=O)NC1=O (stereo unspecified) | 3.55% | 10.3% | 14.9% | -22.5% | -4.85% | -2.3% |
| C=C(Cl)/C(=C\Cl)CCC(Cl)C(C)C (stereo unspecified) (tested in a mixture with another compound) | 68.5% | 78% (active) | 91% (active) | 72% (active) | 90.8% (active) | 89.3% (active) |
| O=C(N[C@@H](CCl)[C@H](Cl)c1ccc([N+](=O)[O-])cc1)c1ccc([N+](=O)[O-])o1 | 85.3% (active) | 76.2% (active) | 93.3% (active) | 83.7% (active) | 87.3% (active) | 92.8% (active) |
| Fc1cccc(CSC(=S)Nc2ccc(Cl)c(C(F)(F)F)c2)c1 | 99.1% (active) | 99.5% (active) | 99.5% (active) | 99.2% (active) | 99.2% (active) | 99% (active) |
| O=P(O)(c1cc(Cl)cc(Cl)c1)c1cc(Cl)cc(Cl)c1 | 2.05% | -7.45% | 10.2% | -5.1% | -7.1% | -4.5% |
| Cc1cc(Cl)ccc1OCC(=O)OCCBr | 3.55% | 17.9% | 5.35% | -23.2% | -22.9% | -8.15% |
| O=C1c2cccc3c([N+](=O)[O-])ccc(c23)C(=O)N1CC1CCCO1 (stereo unspecified) | 71.3% (active) | 51% | 87.1% (active) | 40.8% | 51.8% | 73.5% (active) |
| CC(C)=CC1C(COC(=O)c2ccccc2Cl)C1(C)C (stereo unspecified) | 1% | -8.3% | -2.9% | -27.9% | -12.4% | 18.8% |
| [CH3][Sn]([CH3])([O]C(=O)c1ccc2c(c1)OCO2)[O]C(=O)c1ccc2c(c1)OCO2 | -0.15% | -3.25% | -11% | -12.7% | -9.7% | -9.9% |

| Compound | growth inhibition [1] | growth inhibition [2] | growth inhibition [3] | growth inhibition [4] | growth inhibition [5] | growth inhibition [6] |
| --- | --- | --- | --- | --- | --- | --- |
| O=Cc1c(Cl)c(Cl)c(Cl)c(Cl)c1Cl | -2.3% | 6.3% | 16.9% | -39.6% | 4.6% | 51.1% |
| CCC(CC(N)=O)C(C#N)(C#N)C(N)=O (stereo unspecified) | 12.9% | 5.05% | -4.05% | -2.85% | 7.1% | 3.95% |
| CSC(=S)n1nc(-c2cccs2)c(N=Nc2ccc([N+](=O)[O-])cc2)c1C(F)(F)F | 19.1% | -3.75% | 19.9% | 12.2% | 3.8% | 0.85% |
| CNC(=O)c1ccccc1CC1(O)CCCC1 | -9.85% | -15.5% | -0.5% | 8.5% | -9.75% | -25.1% |
| Cc1cc2c(=O)cc(-c3ccccc3)oc2c(C(N)=O)c1C | 15.3% | 19.9% | 27.5% | -2.95% | 14.8% | 1.55% |
| CCCCC(CCCC)(C(=O)NC)c1ccccc1 | 3.85% | 6.65% | -4.5% | -14.2% | 17.1% | -23.5% |
| CC(=O)c1cccc(NC(=O)Nc2cccc3ccccc23)c1 | 0.45% | 5.7% | 14.9% | 2.75% | 15.7% | 2.7% |
| O=C1C=C(Nc2nc(O)cc(=O)[nH]2)c2ccccc2C1=O | 0.75% | 2.2% | 1.15% | -38.5% | -0.4% | 13.5% |
| O=C(CCl)NCCc1ccccc1 | 17.5% | 5.6% | -0.4% | 12.8% | 24.8% | 1.1% |
| CCCCCC(=O)OCCOCCOC | 33.7% | -2.9% | 29.6% | 0.25% | 2.25% | 29.3% |
| O=S(=O)(Cc1ccccc1)CC(Br)CBr (stereo unspecified) | 82.9% (active) | 97.2% (active) | 96.1% (active) | 27.4% | 95.2% (active) | 97.2% (active) |
| c1ccc(CNc2ccccc2)cc1 | 3.6% | -29.5% | -24.4% | 12.1% | -18.9% | -2.1% |
| COC(=O)C1(CC(=O)c2cc(Cl)ccc2Cl)NC(=S)NC(=O)C1C#N (stereo unspecified) | 19.9% | -9.1% | -8.15% | 30.5% | -6.75% | 2.1% |
| CCOC(=O)/C(C#N)=C/c1ccnc2ccccc12 | -39.7% | -46.5% | -30.8% | -45.4% | -29.1% | -23.1% |
| C#CCC(O)c1ccc(OC)c(OCc2ccccc2)c1 (stereo unspecified) | -6.05% | -17.9% | 18.6% | 4.4% | 4.45% | -1.4% |
| O=C(NCC(C(=O)OCc1ccccc1)C(=O)OCc1ccccc1)OCc1ccccc1 | -8.9% | -13.8% | 1.55% | -14.1% | -24.4% | -12.3% |
| C#CC(OC(C)=O)C1OC(n2cnc3c(Cl)nc(Cl)nc32)C(OC(C)=O)C1OC(C)=O (stereo unspecified) | 37.5% | 2.45% | 21.2% | 17.9% | 10.8% | 24.4% |
| CC(C)N(CC(c1ccccc1)C(O)(c1ccccc1)c1ccccc1)C(C)C (stereo unspecified) | 16.1% | 8% | 17.5% | 26.8% | -0.75% | 32.3% |
| COC(=O)CC1C(=O)OC23CCC1C2(C)CCC1C3CCC2CC(OC(C)=O)CCC21C (stereo unspecified) | 87.4% (active) | 89.3% (active) | 90.5% (active) | 82% (active) | 87.5% (active) | 87.9% (active) |
| CCC(=O)c1cc(-c2ccccc2)nc2ccc(OC)cc12 | 2.6% | 1.2% | 11.5% | -23.4% | -12.2% | -24.4% |
